In all, about 220,000 compounds went through this assay and about 530 (0.24%) were called active. Cut-off read from the data, not from the text of the source: active = inhibition above about 13%; inconclusive = no clear call, values can overlap the other calls; inactive = below that. Many of the other results were omitted from the sample, so actives are more common in it than they were. Entries with a potency or affinity are not part of this list.
target: Bifunctional protein GlmU (Mycobacterium tuberculosis (strain ATCC 25618 / H37Rv)) (UniProt P9WMN3); assay: inhibition of mycobacterial GlmU enzyme – biochemical, glucosamine-1-phosphate acetyltransferase (AID 1376);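 note: 0% = complete reaction with vehicle and 100% = reaction without substrate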; conditions: M. tuberculosis GlmU acetyltransferase enzyme assay; hits give high values;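 tested at 30 µM in the primary screen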
Sequence (P9WMN3 whole entry, looked up): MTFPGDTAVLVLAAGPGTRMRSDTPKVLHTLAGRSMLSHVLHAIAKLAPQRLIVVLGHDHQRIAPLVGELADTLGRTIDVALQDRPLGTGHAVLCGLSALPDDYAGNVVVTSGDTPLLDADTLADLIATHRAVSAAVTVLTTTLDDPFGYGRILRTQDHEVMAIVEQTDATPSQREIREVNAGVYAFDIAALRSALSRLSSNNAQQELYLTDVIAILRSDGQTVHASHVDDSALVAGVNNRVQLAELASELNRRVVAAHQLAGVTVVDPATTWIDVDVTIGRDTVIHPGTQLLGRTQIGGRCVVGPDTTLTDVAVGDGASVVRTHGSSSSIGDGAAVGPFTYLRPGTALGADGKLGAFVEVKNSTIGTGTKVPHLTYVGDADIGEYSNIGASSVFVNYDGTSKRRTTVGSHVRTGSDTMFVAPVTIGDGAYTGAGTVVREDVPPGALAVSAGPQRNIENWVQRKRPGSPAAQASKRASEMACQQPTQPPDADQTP

Row | SMILES | inhibition
1 | CC(/C=C1\SC(=S)N(C(C(=O)O)C(C)C)C1=O)=C\c1ccccc1 (configuration not stated) | 3.64% (inactive)
2 | Cn1c(=O)c([N+](=O)[O-])c(NCc2ccc3c(c2)OCO3)c2ccccc21 | 0.57% (inactive)
3 | CCSc1nc2ccccc2c(=O)n1C1CCOC(C)(C)C1 (configuration not stated) | 7.35% (inactive)
4 | CC(=O)c1ccc(N2CCN(C(=S)Nc3cc(C)ccc3C)CC2)cc1 | -4.28% (inactive)
5 | CCCc1ccc(C(=O)NNC(=O)c2ccc(Br)cc2)cc1 | 1.63% (inactive)
6 | CC1(C)NC(=O)N(CCOCCOc2c(Cl)cc(Cl)cc2Cl)C1=O | 2.47% (inactive)
7 | CCOC(=O)c1cnc(-n2nc(C)cc2C)nc1Oc1ccc(C#N)cc1 | 13.1% (active)
8 | C/C(=N\OCc1ccc(C#N)cc1)c1ccccc1 | 2.31% (inactive)
9 | N=C1/C(=C/c2cccn2CCOc2ccccc2)C(=O)N=C2SC=C(c3ccccc3)N12 | 2.69% (inactive)
10 | CCOc1cc(/C=C2/SC(=S)NC2=O)ccc1OC(=O)c1ccco1 | 1.76% (inactive)
11 | CS(=O)(=O)N(Cc1ccco1)Cc1ccccc1Cl | 1.25% (inactive)
12 | N#C/C(=C/c1cccn1-c1cccc(C(=O)O)c1)c1ccc(F)cc1 | 2.91% (inactive)
13 | Cc1ccc(-c2nnn(CC(=O)N(Cc3ccco3)C(C(=O)NC(C)(C)C)c3ccncc3)n2)o1 (configuration not stated) | 6.52% (inactive)
14 | O=C(Cc1ccccc1[N+](=O)[O-])NCc1ccc2c(c1)OCO2 | 14% (active)
15 | Cc1nn(Cc2ccc([N+](=O)[O-])cc2)c(=O)n1N(C)c1ncc(C(F)(F)F)cc1Cl | 13.8% (active)
16 | Cc1ccc(C(=O)NCc2ccccn2)cc1Cl | -4.77% (inactive)
17 | COc1ccc(C(C(=O)NC(C)(C)C)N(CC2CCCO2)C(=O)CCC(=O)Nc2cc(C)on2)cc1 (configuration not stated) | 16.9% (active)
18 | Nc1ccc(Nc2ccccc2)c(S(=O)(=O)O)c1 | 36.2% (active)
19 | O=C(NCCn1cc(SCC(=O)N2CCOCC2)c2ccccc21)c1c(F)cccc1F | 7.41% (inactive)
20 | CCOc1ccc(C2CC(c3ccc(F)cc3)Nc3nc(N)nn32)cc1 (configuration not stated) | 2.32% (inactive)
21 | O=C(O)c1nc2ccccc2nc1C(=O)O | -0.04% (inactive)
22 | COc1ccc(C(=O)NC2(C(F)(F)F)C(=O)Nc3c2c(=O)[nH]c(=O)n3CCc2ccc(OC)c(OC)c2)cc1 (configuration not stated) | -0.41% (inactive)

Row | SMILES | inhibition
23 | COc1ccc(C2(C)NC(=O)N(CC(=O)Nc3ccc(-c4nc5ccc(C)cc5s4)cc3)C2=O)cc1 (configuration not stated) | -4.16% (inactive)
24 | CN(Cc1ccncc1)C1CC(=O)N(c2ccc(F)cc2)C1=O (configuration not stated) | 5.02% (inactive)
25 | N#CCCn1cc(C(=O)Nc2ccccc2Br)c(-c2cc3ccccc3o2)n1 | -0.21% (inactive)
26 | C=CCn1c(Sc2ncc([N+](=O)[O-])s2)n[nH]c1=O | 7.87% (inactive)
27 | OCCN1CCN(CC(O)C(F)(F)F)CC1 (configuration not stated) | 0.82% (inactive)
28 | O=C(O)c1ccc2c(c1)C1C=CCC1C(c1ccncc1)N2 (configuration not stated) | -9.79% (inactive)
29 | CC(C)(C)NCC(O)COc1ccc(Br)cc1 (configuration not stated) | -5.25% (inactive)
30 | COc1ccc2cc3cc(C(=O)NCCN4CCc5ccccc5C4)sc3nc2c1 | 4.04% (inactive)
31 | O=C(CN1C(=O)CCC1=O)NNc1ccc2ccccc2c1 | -8.95% (inactive)
32 | CCN(CC)S(=O)(=O)c1cc(NS(=O)(=O)c2cc(Cl)ccc2Cl)ccc1C | 3.03% (inactive)
33 | Cc1ccc(C(=O)/C=C\Nc2ccc(C)c(C)c2)cc1 | -4.99% (inactive)
34 | CSc1ccccc1NC(=O)Nc1ccc(F)c(Cl)c1 | 15% (active)
35 | COc1cccc2c1NC(C(=O)O)C1CC=CC21 (configuration not stated) | 60.8% (active)
36 | C/C(=N/NS(=O)(=O)c1ccc(C)cc1)[C@H]1C[C@@H]1c1ccccc1 | 1.42% (inactive)
37 | CC1=Nc2ccccc2/C1=C/c1c(N)n2c(S(=O)(=O)C(C)C)nsc2nc1=O | 6.27% (inactive)
38 | CN(C)S(=O)(=O)c1ccc(=S)[nH]c1 | 1.27% (inactive)
39 | O=C(O)c1ccc(N=Nc2c(O)[nH]c3ccccc23)cc1 | -3.4% (inactive)
40 | COc1ccc(C(=O)Nc2ccc([N+](=O)[O-])cn2)c(OC)c1 | 0.14% (inactive)
41 | O=S(=O)(N1CCOCC1)n1cnc2ccccc21 | 3.88% (inactive)
42 | CSc1ccc(/C=N/Nc2cccc(C(=O)O)c2)cc1 | 35.4% (active)
43 | O=C(CSc1nnc(-c2ccc(OC(F)F)cc2)o1)NCc1cccs1 | -1.34% (inactive)
44 | O=C(N/N=C/c1ccc([N+](=O)[O-])o1)c1cc2c(ccc3ccccc32)o1 | -4.6% (inactive)

Row | SMILES | inhibition
45 | C#CCn1c(-c2ccccc2)ccc(C#N)c1=O | 1.35% (inactive)
46 | O=C(NCc1ccc2c(c1)OCO2)C1CC(c2cccc(Br)c2)=NO1 (configuration not stated) | 5.45% (inactive)
47 | CCc1ccc(NC(=O)CSCCN2C(=O)c3ccccc3C2=O)cc1 | -2.41% (inactive)
48 | Cc1ccc(/C=N/NC(=O)C[n+]2ccccc2)o1 | 5.08% (inactive)
49 | COc1ccc(CCn2c(-c3cc([N+](=O)[O-])cc([N+](=O)[O-])c3)nc3nc4ccccc4nc32)cc1OC | 1.37% (inactive)
50 | COc1ccc(C/C(C)=N/NC(=S)Nc2ccccc2F)cc1 | -0.55% (inactive)
51 | COC(=O)c1c(NC(=O)C2COc3ccccc3O2)sc2c1CCN(C(C)=O)C2 (configuration not stated) | 2.68% (inactive)
52 | O=c1cc(CSc2nnc3ccccn23)c2c(ccc3ccccc32)o1 | 5.61% (inactive)
53 | CCOc1ccc(/C=C(/NC(=O)c2ccc(Cl)cc2)C(=O)O)cc1OCC | -0.87% (inactive)
54 | Cc1ccnc(NC(=O)c2ccc3c(c2)S(=O)(=O)c2ccccc2C3=O)c1 | 1.48% (inactive)
55 | CCc1ccc2[nH]c(=O)c(CN(CCN(CC)CC)C(=O)NC3CCCCC3)cc2c1 | -7.06% (inactive)
56 | Cc1cccc(C)c1-n1cccc1/C=C1\SC(=S)N(c2cccc(C(=O)O)c2)C1=O | -2.25% (inactive)
57 | O=c1c(Br)c(N2CCOCC2)cnn1-c1ccccc1 | -4.84% (inactive)
58 | COC(=O)N1CCN(CCc2ccccc2)CC1 | 0.78% (inactive)
59 | CCn1c(SCC(=O)N2CCc3ccccc32)nc2c(c1=O)SC(C)C2 (configuration not stated) | 2.91% (inactive)
60 | COc1ccc(Nc2ccc(Cl)cc2)c(C(=O)O)c1 | 11.1% (inactive)
61 | Cc1noc(NS(=O)(=O)c2ccc(N/C=C\C(=O)c3ccncc3)cc2)c1C | 3.38% (inactive)
62 | Cc1ccc(C(c2c(O)nc3n(c2=O)CCS3)c2c(O)nc3n(c2=O)CCS3)cc1 | -1.5% (inactive)
63 | O=[N+]([O-])c1cccnc1Oc1cccnc1 | 6.22% (inactive)
64 | COc1nc(OC)nc(Oc2ccc(Cl)cc2[N+](=O)[O-])n1 | -2.5% (inactive)
65 | OC(COc1ccc(Br)cc1)CN1CCOCC1 (configuration not stated) | -1.6% (inactive)
66 | N#C/C(=C/c1ccc(-c2ccc(S(N)(=O)=O)cc2)o1)c1nc2ccccc2s1 | 6.34% (inactive)

Row | SMILES | inhibition
67 | CCN1CCN(C(=O)C23CCC(C)(C(=O)C2Br)C3(C)C)CC1 (configuration not stated) | 5.77% (inactive)
68 | Cc1cccc(NC(=O)CN2C(=O)N/C(=C\c3cccn3-c3cccc(C(=O)O)c3)C2=O)c1 | -2.01% (inactive)
69 | COc1ccc(Nc2ccccc2C(=O)O)cc1 | -1.06% (inactive)
70 | Cn1cnc([N+](=O)[O-])c1Cl | 2.48% (inactive)
71 | O=C(O)c1ccccc1-c1ccccc1C(=O)Nc1cccc(Br)c1 | 0.35% (inactive)
72 | O=C1N=c2ccccc2=C1c1sc(NS(=O)(=O)c2ccccc2)nc1O | 13.8% (active)
73 | Cc1cc(C(=O)CN2C(=O)C(=O)N(C3CCCC3)C2=O)c(C)n1-c1ccc(F)cc1 | 7.31% (inactive)
74 | CC(C)C1Oc2cc3oc(=O)ccc3cc2C1=O (configuration not stated) | 0.4% (inactive)
75 | COc1ccc(C(=O)NC(=S)Nc2nc(C)cc(C)n2)cc1Br | 13.4% (active)
76 | O=C(O)c1cc(O)c2c(c1)C(=O)c1cccc(O)c1C2=O | 0.69% (inactive)
77 | CC(C)CCNc1nnnc2c1sc1nc(N3CCOCC3)c3c(c12)CC(C)(C)SC3 | 2.31% (inactive)
78 | COc1ccc(Cl)cc1N(C(C)C(=O)NC1CCCC1)S(C)(=O)=O (configuration not stated) | -1.06% (inactive)
79 | CCOC(=O)N1CCC(NC(=O)c2cccn3c(=O)c4cc(Br)ccc4nc23)CC1 | 3.26% (inactive)
80 | CCc1nnc(NC(=O)c2cccc(S(=O)(=O)N3CC(c4ccccc4)CC3=O)c2)s1 (configuration not stated) | 5.84% (inactive)
81 | COc1ccc(OCC(=O)c2c(O)c3ccccc3oc2=O)cc1 | 13.8% (active)
82 | COc1cccc(C(=O)Nc2cc(C(F)(F)F)ccc2Cl)c1 | -5.67% (inactive)
83 | O=C(O)c1cccc(NN=C2c3ccccc3-c3ccccc32)c1 | 1.86% (inactive)
84 | O=C(NCc1ccc(C(=O)N2CCC3(CC2)OCCO3)cc1)c1cccc(Br)c1 | 1.96% (inactive)
85 | O=C(O)C(Cc1ccccc1)N1C(=O)/C(=C/c2cccc3ccccc23)SC1=S (configuration not stated) | 3.53% (inactive)
86 | COc1ccc(/C=C/C(=O)Nc2nnc(C(C)C)s2)cc1OC | 4.06% (inactive)
87 | O=C(CNc1cccc(C(F)(F)F)c1)N/N=C/c1ccccc1C(=O)O | 13.4% (active)
88 | CCC(=O)Nc1sc(C(=O)Nc2ccccc2OC)c(C)c1C(=O)OC | 7.34% (inactive)

Row | SMILES | inhibition
89 | O=C(O)c1cccc(Cn2c(Cl)c(/C=N/NC(=O)c3ccccc3O)sc2=O)c1 | 5.34% (inactive)
90 | COc1ccc(C(c2c(O)nc[nH]c2=O)c2c(O)nc[nH]c2=O)cc1 | 0.27% (inactive)
91 | Cc1cc(N2CCN(C(=O)c3ccco3)CC2)n2nc(-c3cccc(Cl)c3)cc2n1 | 14.1% (active)
92 | CC(C)CCNC(=O)CCCOc1cc(=O)n(C)c2ccccc12 | 4.37% (inactive)
93 | CCc1ccc(-n2c(SCC(=O)N3CCC(C(=O)O)CC3)nnc2-c2ccncc2)cc1 | 14.8% (active)
94 | CCOC(=O)C1C(=O)NC(SCC(=O)OC)=C(C#N)C1c1ccccc1OCC (configuration not stated) | -2.95% (inactive)
95 | Cc1cccc(Cn2c(N3CCc4ccccc4C3)nc3c2c(=O)[nH]c(=O)n3C)c1 | 2.16% (inactive)
96 | CN(NC(=O)Nc1ccccc1)c1cnn(C)c(=O)c1Cl | 4.46% (inactive)
97 | NC(=O)c1ccccc1NC(=O)Nc1cccc(Cl)c1 | 14.1% (active)
98 | O=C(O)c1cc([N+](=O)[O-])ccc1C(=O)Nc1ccccc1 | 0.35% (inactive)
99 | Cc1occc1C(=O)N/N=C/c1cnn(C)c1C | 0.23% (inactive)
100 | C=CCn1c(C(CC(C)C)CC(C)O)n[nH]c1=S (configuration not stated) | -0.56% (inactive)
101 | CCc1c(C)sc(NC(=O)c2ccco2)c1C(=O)N1CCOCC1 | 13.4% (active)
102 | OCCN1CCN(C(c2cccs2)c2ccc3cccnc3c2O)CC1 (configuration not stated) | 17.8% (active)
103 | Cc1cc(C)n(-c2ccc(C(=O)OCC(=O)Nc3ccc(S(=O)(=O)N4CCCCC4)cc3)cc2)n1 | 0.24% (inactive)
104 | CCCCNC(=O)c1ccc(NC(C)=O)c(Cl)c1 | -5.13% (inactive)
105 | c1cc2nncn2nc1N1CCCC1 | -1.89% (inactive)
106 | C/C(=N\NC(=O)c1cccc(C)c1)c1cccc(NC(=O)c2ccco2)c1 | 21.3% (active)
107 | Cc1ccc(-n2c(C)cc(/C=C3/C(=N)N4C(c5ccccc5)=CSC4=NC3=O)c2C)cc1 | 7.47% (inactive)
